Common to all, as to set-up: scale not given: direction of the effect not stated beside the values
Assay [1] concerns the target Protein translocase subunit SecA (Escherichia coli (strain K12)) (UniProt P10408). The assay is described as follows: Assay to Identify E. coli SecA ATPase Inhibitors. The assay is classed as functional. The note with it: 30 µM.
Assay [2] deals with T1, Ubiquitin-activating enzyme e1, putative (Leishmania donovani (strain BPK282A1)) (UniProt E9BSI1).
T1 sequence (whole entry): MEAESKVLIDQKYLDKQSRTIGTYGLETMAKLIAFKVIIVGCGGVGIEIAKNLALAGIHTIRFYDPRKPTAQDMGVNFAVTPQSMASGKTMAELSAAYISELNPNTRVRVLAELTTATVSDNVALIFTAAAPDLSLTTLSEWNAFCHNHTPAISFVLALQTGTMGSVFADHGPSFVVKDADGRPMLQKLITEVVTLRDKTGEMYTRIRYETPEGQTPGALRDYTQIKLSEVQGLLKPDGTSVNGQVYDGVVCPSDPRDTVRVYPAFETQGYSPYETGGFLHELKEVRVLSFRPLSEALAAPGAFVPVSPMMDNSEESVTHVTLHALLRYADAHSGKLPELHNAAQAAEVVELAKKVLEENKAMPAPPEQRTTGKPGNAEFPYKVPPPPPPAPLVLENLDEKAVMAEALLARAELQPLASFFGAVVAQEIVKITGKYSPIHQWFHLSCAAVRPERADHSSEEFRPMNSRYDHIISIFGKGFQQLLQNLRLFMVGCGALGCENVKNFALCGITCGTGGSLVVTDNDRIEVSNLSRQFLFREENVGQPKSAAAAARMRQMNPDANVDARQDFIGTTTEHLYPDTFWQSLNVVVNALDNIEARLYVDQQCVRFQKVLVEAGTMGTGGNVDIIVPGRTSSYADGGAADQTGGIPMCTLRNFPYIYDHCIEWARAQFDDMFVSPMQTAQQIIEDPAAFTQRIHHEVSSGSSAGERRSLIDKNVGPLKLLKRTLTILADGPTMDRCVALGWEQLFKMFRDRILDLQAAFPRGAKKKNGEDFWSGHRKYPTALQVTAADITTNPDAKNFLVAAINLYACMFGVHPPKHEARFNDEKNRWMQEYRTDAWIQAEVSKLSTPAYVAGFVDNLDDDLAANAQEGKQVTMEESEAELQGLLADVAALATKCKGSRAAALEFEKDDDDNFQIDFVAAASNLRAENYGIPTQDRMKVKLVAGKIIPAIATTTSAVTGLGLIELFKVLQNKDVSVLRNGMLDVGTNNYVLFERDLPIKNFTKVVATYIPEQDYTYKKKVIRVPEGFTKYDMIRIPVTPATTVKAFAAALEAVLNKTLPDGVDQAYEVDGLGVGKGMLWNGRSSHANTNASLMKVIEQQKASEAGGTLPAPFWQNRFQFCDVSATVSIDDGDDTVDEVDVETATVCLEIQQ
The assay is described as follows: Leishmania donovani Ubiquitin Activating Enzyme (LdE1). The assay is classed as functional. As to conditions: 30 µM.

The target in assay [3] is AMP-activated protein kinase, AMPK (Homo sapiens) (UniProt P54646+O43741+P54619+Q9UGJ0+Q9Y478+Q13131+Q9UGI9). The assay is described as follows: AMP-dependent Kinase enzyme assay. An in vitro enzyme assay that detects ADP turnover that is directly proportional to AMPK activity. This uses naive AMPK that is activated during the assay with MK-8722. The assay is classed as functional. As to conditions: 30 µM.

The target in assay [4] is Sialic acid-binding Ig-like lectin 9 (Homo sapiens) (UniProt Q9Y336). Put plainly: Hs-Siglec9 ALPHAscreen SOP 20170721. The note with it: 10 µM. In general terms: In Alpha technology, singlet oxygen from a donor bead excites a nearby acceptor bead.
Sialic acid-binding Ig-like lectin 9 (Homo sapiens), sequence (Q9Y336 whole entry): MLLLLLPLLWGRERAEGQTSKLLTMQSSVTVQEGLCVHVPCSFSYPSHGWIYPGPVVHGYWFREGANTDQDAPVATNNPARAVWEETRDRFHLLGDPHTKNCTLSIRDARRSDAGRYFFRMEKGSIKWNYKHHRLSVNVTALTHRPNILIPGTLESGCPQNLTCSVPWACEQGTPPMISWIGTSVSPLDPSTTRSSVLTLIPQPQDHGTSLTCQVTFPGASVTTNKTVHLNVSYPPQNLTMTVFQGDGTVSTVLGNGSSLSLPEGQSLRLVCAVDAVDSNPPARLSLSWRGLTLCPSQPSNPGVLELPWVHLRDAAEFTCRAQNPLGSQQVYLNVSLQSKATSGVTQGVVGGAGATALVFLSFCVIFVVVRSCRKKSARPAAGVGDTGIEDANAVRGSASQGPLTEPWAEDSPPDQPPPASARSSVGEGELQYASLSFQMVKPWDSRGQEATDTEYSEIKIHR
Assay [5] concerns Trypanosoma cruzi. The assay is described as follows: Trypanosoma cruzi phosphomannomutase and mannose-1-phosphate guanylyltransferase assay. Format: functional. As to conditions: 10 µM.
The target of assay [6] is T2, Arginase-2, mitochondrial (Homo sapiens) (UniProt P78540).
T2 sequence (whole entry): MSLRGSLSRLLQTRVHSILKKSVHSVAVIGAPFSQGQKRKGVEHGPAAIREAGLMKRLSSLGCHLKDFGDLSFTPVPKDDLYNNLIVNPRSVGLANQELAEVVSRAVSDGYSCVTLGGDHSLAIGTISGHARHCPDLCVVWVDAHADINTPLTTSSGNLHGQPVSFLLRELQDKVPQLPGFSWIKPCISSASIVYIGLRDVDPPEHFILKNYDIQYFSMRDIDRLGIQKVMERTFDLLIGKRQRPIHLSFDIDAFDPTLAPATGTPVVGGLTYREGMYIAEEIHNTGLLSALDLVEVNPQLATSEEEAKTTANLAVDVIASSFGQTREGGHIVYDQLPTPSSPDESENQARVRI
The assay is described as follows: in vitro enzyme assay to detect the production of urea directly proportional to the activity of Arginase II. Further: in the data most compounds retested in dose-response had high values. Format: functional. The note with it: 33.3 µM.

In assay [7] the target is T3, Proteasome subunit beta (Trypanosoma cruzi) (UniProt O96673).
T3 sequence (whole entry): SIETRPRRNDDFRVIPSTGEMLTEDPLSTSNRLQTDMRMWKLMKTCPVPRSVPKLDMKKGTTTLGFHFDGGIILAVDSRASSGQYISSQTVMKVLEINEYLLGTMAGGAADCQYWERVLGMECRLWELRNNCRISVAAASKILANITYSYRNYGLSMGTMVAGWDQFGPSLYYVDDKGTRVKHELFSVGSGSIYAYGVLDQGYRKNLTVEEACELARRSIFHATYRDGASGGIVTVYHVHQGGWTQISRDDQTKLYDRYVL
The assay is described as follows: Trypanosoma cruzi proteasome chymotrypsin-like activity (TcProtChymo) assay. Further: in the data most compounds retested in dose-response had high values. The assay is classed as functional. As to conditions: 9.37 µM.

The species entered for assay [8] is Homo sapiens. The assay is described as follows: To identify inhibition of the IFN signalling (Jak-Stat) pathway via expression of an eGFP reporter gene under the control of an IFN-stimulated response element (ISRE) containing MxA promoter. Format: functional. As to conditions: 30 µM. In general terms: In a reporter assay the amount or activity of a reporter protein is the signal.

For assay [9], the target named is T4, Tyrosyl-tRNA synthetase, putative (Trypanosoma cruzi (strain CL Brener)) (UniProt Q4DSP6).
T4 sequence (whole entry): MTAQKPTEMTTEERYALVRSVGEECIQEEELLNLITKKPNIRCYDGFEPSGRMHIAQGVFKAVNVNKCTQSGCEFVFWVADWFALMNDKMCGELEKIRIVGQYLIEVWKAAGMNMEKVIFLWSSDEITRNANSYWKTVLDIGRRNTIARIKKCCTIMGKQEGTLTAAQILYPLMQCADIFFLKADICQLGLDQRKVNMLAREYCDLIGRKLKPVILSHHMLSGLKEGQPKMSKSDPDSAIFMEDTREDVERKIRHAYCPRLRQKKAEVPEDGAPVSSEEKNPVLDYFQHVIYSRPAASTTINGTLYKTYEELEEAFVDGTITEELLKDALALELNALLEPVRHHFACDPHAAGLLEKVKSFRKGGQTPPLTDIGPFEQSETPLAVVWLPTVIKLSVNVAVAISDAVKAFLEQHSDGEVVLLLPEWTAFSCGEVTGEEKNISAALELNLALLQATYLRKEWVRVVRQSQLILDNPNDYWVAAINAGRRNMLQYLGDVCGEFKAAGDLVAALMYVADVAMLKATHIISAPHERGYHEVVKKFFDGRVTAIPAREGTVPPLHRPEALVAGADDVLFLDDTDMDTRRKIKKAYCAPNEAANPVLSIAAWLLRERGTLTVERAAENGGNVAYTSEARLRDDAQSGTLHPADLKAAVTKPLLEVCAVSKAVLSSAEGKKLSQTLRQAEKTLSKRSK
The assay is described as follows: Trypanosoma cruzi tyrosyl tRNA synthetase (TcYRS) _High Tyrosine SOP. Further: in the data most compounds retested in dose-response had high values. The assay is classed as functional. As to conditions: 30 µM.

The target in assay [10] is T4, Tyrosyl-tRNA synthetase, putative (Trypanosoma cruzi (strain CL Brener)). The assay is described as follows: Trypanosoma cruzi tyrosyl tRNA synthetase (TcYRS) SOP. The assay is classed as functional. As to conditions: 30 µM.
In assay [11] the target is Chromo domain-containing protein 1 (Saccharomyces cerevisiae (strain ATCC 204508 / S288c) (Baker's yeast)) (UniProt P32657). Put plainly: ScCHD-1 Enzyme Inhibition Assay. Further: in the data most compounds retested in dose-response had high values. The assay is classed as functional. The note with it: 30 µM.
Chromo domain-containing protein 1 (Saccharomyces cerevisiae (strain ATCC 204508 / S288c) (Baker's yeast)), sequence (P32657 whole entry, the tested form may be a part): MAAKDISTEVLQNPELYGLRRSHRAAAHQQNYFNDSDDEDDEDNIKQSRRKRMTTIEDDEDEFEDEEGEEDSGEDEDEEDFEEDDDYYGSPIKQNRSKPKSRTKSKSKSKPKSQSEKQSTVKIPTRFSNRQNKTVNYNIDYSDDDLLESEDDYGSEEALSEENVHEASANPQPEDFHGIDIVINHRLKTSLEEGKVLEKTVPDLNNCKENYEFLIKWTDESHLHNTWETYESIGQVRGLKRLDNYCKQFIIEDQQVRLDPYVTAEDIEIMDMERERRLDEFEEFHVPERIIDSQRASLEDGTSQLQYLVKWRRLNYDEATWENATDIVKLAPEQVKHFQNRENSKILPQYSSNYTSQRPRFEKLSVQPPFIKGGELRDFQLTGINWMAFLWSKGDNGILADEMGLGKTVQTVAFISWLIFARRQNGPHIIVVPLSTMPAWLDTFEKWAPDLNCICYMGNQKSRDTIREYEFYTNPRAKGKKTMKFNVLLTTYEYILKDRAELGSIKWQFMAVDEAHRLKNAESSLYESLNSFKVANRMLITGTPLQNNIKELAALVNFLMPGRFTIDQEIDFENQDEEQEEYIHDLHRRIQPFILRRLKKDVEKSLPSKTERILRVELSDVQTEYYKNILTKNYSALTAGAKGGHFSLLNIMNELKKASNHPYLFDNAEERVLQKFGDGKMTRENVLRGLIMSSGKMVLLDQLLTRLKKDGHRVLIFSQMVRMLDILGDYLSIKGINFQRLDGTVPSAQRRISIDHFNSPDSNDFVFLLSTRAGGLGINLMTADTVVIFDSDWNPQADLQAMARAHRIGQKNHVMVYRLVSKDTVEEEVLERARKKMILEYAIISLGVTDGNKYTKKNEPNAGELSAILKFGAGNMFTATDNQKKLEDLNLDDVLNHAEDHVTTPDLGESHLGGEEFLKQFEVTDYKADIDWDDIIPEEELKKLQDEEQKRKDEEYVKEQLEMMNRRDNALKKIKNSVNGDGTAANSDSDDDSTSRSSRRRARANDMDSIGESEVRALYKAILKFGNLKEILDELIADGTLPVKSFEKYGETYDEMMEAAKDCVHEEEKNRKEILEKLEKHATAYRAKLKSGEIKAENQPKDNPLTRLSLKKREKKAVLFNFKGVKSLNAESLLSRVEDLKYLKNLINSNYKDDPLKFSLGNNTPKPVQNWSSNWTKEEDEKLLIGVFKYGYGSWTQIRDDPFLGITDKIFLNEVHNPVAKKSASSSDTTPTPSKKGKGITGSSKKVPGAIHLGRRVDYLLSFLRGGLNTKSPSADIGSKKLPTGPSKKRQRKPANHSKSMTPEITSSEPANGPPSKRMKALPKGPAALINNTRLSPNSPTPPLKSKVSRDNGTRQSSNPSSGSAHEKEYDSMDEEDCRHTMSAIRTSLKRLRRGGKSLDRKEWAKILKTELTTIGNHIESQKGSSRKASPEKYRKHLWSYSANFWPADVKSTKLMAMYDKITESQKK

Among the data in ChEMBL document CHEMBL3988442, “University of Dundee, Small-Polar-MMV Screening Library” (2021) are Percent Effect values, retold here.

For some of these results: Results with a measured potency or affinity are listed apart.

Protein translocase subunit SecA (Escherichia coli (strain K12)), sequence (P10408 whole entry): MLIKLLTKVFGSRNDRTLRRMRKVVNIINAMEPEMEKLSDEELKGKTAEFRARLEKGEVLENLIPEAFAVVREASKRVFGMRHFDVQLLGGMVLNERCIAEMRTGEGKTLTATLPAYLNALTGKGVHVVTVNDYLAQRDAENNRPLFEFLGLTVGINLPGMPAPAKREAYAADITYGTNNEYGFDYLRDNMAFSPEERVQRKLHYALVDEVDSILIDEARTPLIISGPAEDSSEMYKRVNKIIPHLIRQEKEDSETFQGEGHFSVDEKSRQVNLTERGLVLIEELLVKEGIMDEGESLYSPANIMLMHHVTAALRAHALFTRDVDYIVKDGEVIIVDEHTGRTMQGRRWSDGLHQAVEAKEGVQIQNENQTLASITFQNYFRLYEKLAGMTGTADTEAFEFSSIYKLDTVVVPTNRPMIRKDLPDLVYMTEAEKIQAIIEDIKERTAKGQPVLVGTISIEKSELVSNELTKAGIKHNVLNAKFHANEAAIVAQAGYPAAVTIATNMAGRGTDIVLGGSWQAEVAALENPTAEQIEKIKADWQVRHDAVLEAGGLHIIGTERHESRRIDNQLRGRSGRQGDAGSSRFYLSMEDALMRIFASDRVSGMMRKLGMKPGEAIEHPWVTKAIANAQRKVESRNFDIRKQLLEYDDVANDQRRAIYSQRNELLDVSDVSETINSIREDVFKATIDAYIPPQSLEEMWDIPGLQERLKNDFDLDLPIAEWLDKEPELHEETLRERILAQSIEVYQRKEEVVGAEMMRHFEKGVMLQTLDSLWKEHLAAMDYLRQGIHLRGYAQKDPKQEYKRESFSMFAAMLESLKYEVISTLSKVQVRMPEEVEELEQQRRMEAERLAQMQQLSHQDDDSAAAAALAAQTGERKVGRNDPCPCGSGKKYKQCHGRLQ

With `CCc1nnc2n1CCN(Cc1ccc(C(=O)N3CCCC3)cc1)C2`, the Percent Effect in [1] is -2.96%; in assay [2] it was 13.5%; in [3], 2.51%; in [4], -7.2%; in assay [5] it was -2.69%; in assay [6], -4.25%. Besides, the Percent Effect is 12.8% in assay [7]; 17.1% in assay [8]; 6.93% in assay [9]; 15.8% in [10]; -4.5% in assay [11].

In the case of `COC(=O)c1ccc(N2CCN(CCC(=O)NC(N)=O)C(C)C2)cc1` (stereo unspecified), the Percent Effect in assay [1] was -5.21%; in assay [2], 15.8%; in assay [3] it was -4.81%; in assay [4], 0.77%; in [5], -5.51%; in assay [6] it was -0.719%. Also, the Percent Effect in [7] was -2.45%; in assay [8], 5.46%; in assay [9] it was 5.42%; in assay [10] it was 13.6%; in assay [11], 2.67%.

Take `CN(C)Cc1nc(C(C)(C)NC(=O)C2CC(=O)N(CC3CC3)C2)no1` (stereo unspecified): the Percent Effect in assay [1] was -8.14%; in assay [2] it was 5.41%; in assay [3] it was 0.168%; in assay [4], 2.33%; in [5], -3.44%; in [6] it was 3.14%. For the same compound, the Percent Effect is -3.77% in assay [7]; 22.2% in assay [8]; 1.98% in [9]; 1.22% in assay [10]; 4.96% in assay [11].

For `Cc1ccc(C)c(-n2ccc3nc(N4CCCC4)ncc3c2=O)c1`, the Percent Effect in assay [1] was -0.118%; in [2], -6.67%; in assay [3], 21.7%; in assay [4], 3.47%; in assay [5] it was -2.16%; in assay [6], -6.16%. Further, the Percent Effect was -2.96% in [7]; -1.59% in [8]; 3.17% in [9]; -5.13% in [10]; -0.262% in assay [11].

On to `Nc1nc(C2CCN(C(=O)c3cncs3)CC2)cs1`, for which the Percent Effect in [1] was -7.01%; in [2], 12.2%; in assay [3], 9.81%; in assay [4], 5.35%; in assay [5], 1.38%; in assay [6], 0.232%. Further, the Percent Effect in [7] was 3.59%; in assay [8] it was -3.51%; in assay [9], 3.23%; in assay [10] it was 11.7%; in [11] it was -8.22%.

In the case of `COCCCN1CCCN(C(C)c2nc(C3CC3)no2)CC1` (stereo unspecified), the Percent Effect was -1.91% in assay [1]; 8.11% in [2]; -3.11% in assay [3]; 15.8% in assay [4]; 4.74% in assay [5]; -13.5% in assay [6]. Besides, the Percent Effect in [7] is 6.46%; in assay [8] it was -3.07%; in [9], 4.95%; in assay [10], 15.8%; in [11], -1.39%.

Turning to `COc1ccc(C)cc1CN1CCCC1c1noc(C2CC2)n1` (stereo unspecified), the Percent Effect was -1.46% in [1]; -2.7% in [2]; -7.59% in assay [3]; -1.73% in assay [4]; 5.85% in assay [5]; -9.8% in [6]. Also, the Percent Effect in assay [7] was 18.7%; in [8], 67.4%; in assay [9], 9.9%; in assay [10] it was 18.3%; in assay [11], -3.74%.

For `CC(C)CCC(C)NC(=O)c1ccc(OCC(N)=O)cc1` (stereo unspecified), the Percent Effect is 0.307% in [1]; 10.8% in assay [2]; -4.08% in assay [3]; 5.06% in assay [4]; -2.7% in [5]; -1.43% in assay [6]. For the same compound, the Percent Effect in [7] was 10.5%; in assay [8], 11.1%; in assay [9], 5.82%; in assay [10] it was 12.2%; in [11], -4.44%.

On to `Cc1cc(CN2CCN(c3nn4cc(C)nc4s3)CC2)on1`, for which the Percent Effect in [1] is -0.836%; in assay [2], 16.5%; in [3] it was 4.65%; in assay [4] it was 3%; in assay [5] it was -0.923%; in [6], 0.215%. In addition, the Percent Effect in [7] is 20.4%; in assay [8], 6.94%; in assay [9], 7.29%; in assay [10], 15.2%; in assay [11], -20.7%.

On to `CN(C)C(CNC(=O)c1cccc(-n2cnnn2)c1)c1ccccc1Cl` (stereo unspecified), for which the Percent Effect in assay [1] was -1.38%; in assay [2] it was 2.74%; in [3], 2.54%; in [4] it was -4.62%; in assay [5], -7.64%; in assay [6], 3.64%. In addition, the Percent Effect in [7] is 10.8%; in assay [8] it was 10.5%; in assay [9] it was 3.23%; in assay [10] it was 10%; in assay [11], -3.4%.

Regarding `CCCc1n[nH]c(C2CN(C(=O)CCCn3cccn3)CCO2)n1` (stereo unspecified), the Percent Effect in assay [1] is -4.8%; in [2], -4.17%; in assay [3] it was -0.0148%; in assay [4], -2.33%; in [5], -2.82%; in [6] it was -0.883%. The Percent Effect in assay [7] was 7.89%; in assay [8], -2.8%; in assay [9] it was -1.05%; in [10], -2.56%; in assay [11], 5.04%.
